Screening data (PubChem BioAssay)
Sampled rows, rich in hits. Any-hit rate of the full collection: about 27%.
CYP2C19 activ: cytochrome P450 2C19 (human) activation; P33261; recombinant CYP2C19, luciferin-H EGE luminescence; hits give high values; 0 = fully inhibited enzyme, 1 = untreated enzyme; activation factor at 5 µM; 96,000 tested, under 10 active; AID 1025;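 active means activation factor of at least 2 at 5 µM in the primary screen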
Cav3 T inh: human Cav3.2 channel inhibition, primary screen; O95180; 100,000 compounds, 4% hits; Cav3.2-expressing cells, Fluo-4 calcium fluorescence FDSS; hits give low values; AID 449739; B-score at 10 µM;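 active means single-dose well whose peak fluorescence ratio is a statistical outlier from its plate by either plate-standardised score or position-corrected B-score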
CYP2C9 inhib: human CYP2C9 inhibition; inhibition, % at 5 µM; 96,000 compounds, 20% hits; P11712; CYP2C9 Supersomes, luciferin-H conversion, luminescence;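 active means blocking of liver enzyme CYP2C9 beyond about 50% at 5 µM, limit read from the data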
Target sequence (P11712 whole entry, looked up): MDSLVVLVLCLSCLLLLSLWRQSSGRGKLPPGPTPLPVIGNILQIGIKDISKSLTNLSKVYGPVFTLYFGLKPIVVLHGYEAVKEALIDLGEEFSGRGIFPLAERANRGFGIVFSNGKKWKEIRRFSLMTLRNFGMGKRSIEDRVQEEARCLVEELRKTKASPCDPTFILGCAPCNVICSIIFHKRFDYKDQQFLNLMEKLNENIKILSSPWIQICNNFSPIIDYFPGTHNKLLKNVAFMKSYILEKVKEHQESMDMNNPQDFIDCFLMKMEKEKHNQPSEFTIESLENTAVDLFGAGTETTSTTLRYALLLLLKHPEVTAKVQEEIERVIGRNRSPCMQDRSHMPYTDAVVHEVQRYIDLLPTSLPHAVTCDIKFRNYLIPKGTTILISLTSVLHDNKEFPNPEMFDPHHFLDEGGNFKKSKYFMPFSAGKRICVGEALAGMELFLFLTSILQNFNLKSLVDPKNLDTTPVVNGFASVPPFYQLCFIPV
CYP2C19 inhib: blocks human cytochrome P450 2C19; inhibition, % at 5 µM; P33261; 96,000 compounds, 21% hits; CYP2C19 Supersomes, luciferin-H EGE luminescence, 30 min;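 active means CYP2C19 inhibition above a set limit at 5 µM in the primary screen, cut at about 50% in these data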
CYP2C9 act: activators of human CYP2C9. recombinant CYP2C9, luciferin-H conversion, luminescence; hits give high values; factor 1 = untreated enzyme, 0 = blocked. activation factor at 5 µM. 96,000 compounds, 1.4% hits;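 active means activation factor of 2 or more for CYP2C9 at a 5 µM dose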
Large screens that a line does not name were inactive.

Cc1c(Cl)cccc1NC(=S)NCCC(c1ccccc1)c1ccccc1	Cav3 T inh -6.9 (no result: CYP2C19 activ, CYP2C9 inhib, CYP2C19 inhib, CYP2C9 act)
O=C(CN1C(=O)c2ccccc2S1(=O)=O)Nc1ccccc1	none (no result: Cav3 T inh)
Cc1cccc(C2CC(c3ccccc3)Nc3nc(N)nn32)c1 (centres undefined)	none
Cc1ccc(SCC(=O)NCCN2C(=O)CSC2=O)c(C)c1	none (no result: CYP2C19 activ, CYP2C9 inhib, CYP2C19 inhib, CYP2C9 act)
CCN1C=C(Cc2cccs2)C2=C(C1)C(c1cccs1)C(C#N)=C(N)O2 (centres undefined)	CYP2C9 inhib 56
CCCN1C=CC(=C2C(=O)c3ccccc3C2=O)C=C1	CYP2C9 inhib 58, CYP2C19 inhib 76
COc1cccc(/C=C/c2ccncc2)c1OC	CYP2C9 inhib 98, CYP2C19 inhib 99 (no result: Cav3 T inh)
CCNc1nc(Oc2ccc(C(=O)OC)cc2)nc(N(C)C)n1	none (no result: CYP2C19 activ, CYP2C9 inhib, CYP2C19 inhib, CYP2C9 act)
CCC(=O)Nc1cccc(NC(=O)CSc2nnc(-c3ccc(NS(C)(=O)=O)cc3)n2CC)c1	CYP2C9 inhib 54
Cc1ccc(CC2CC(=O)N(c3nc4ccccc4n3C)C2=O)cc1 (centres undefined)	none
Nn1c(SCC(=O)N2CCc3ccccc3C2)nnc1-c1cccs1	none
CCOC(=O)C1=C(C)N(CCCC(=O)NCc2ccc3c(c2)OCO3)C(=O)NC1c1ccc(Br)cc1 (centres undefined)	none (no result: CYP2C19 activ, CYP2C9 inhib, CYP2C19 inhib, CYP2C9 act)
CCCC(C(=O)O)N1C(=O)/C(=C2\C(=O)N(C)c3ccccc32)SC1=S (centres undefined)	CYP2C9 inhib 68 (no result: Cav3 T inh)
CCOc1ncccc1C(=O)NCc1ccc(OC)cc1	CYP2C9 inhib 52, CYP2C19 inhib 52
Cc1ccc(C(=O)CSc2nnc(-c3c[nH]c4ccccc34)o2)cc1	CYP2C9 inhib 53
Cc1ccc(OCn2c(=O)sc3ccccc32)cc1	CYP2C19 inhib 56
CCN1CCN(C(c2cccs2)C(C)NS(=O)(=O)c2ccccc2)CC1 (centres undefined)	none (no result: CYP2C19 activ, CYP2C9 inhib, CYP2C19 inhib, CYP2C9 act)
CSc1ccccc1N=Cc1nc(-c2ccccc2)oc1O	CYP2C19 inhib 68
Cc1ccccc1NC(=O)C(C)O/N=C/c1cccc([N+](=O)[O-])c1 (centres undefined)	CYP2C9 inhib 93, CYP2C19 inhib 95
Cn1c2c(c(=O)n(C)c1=O)C1c3cc(Cl)ccc3OCC1CO2 (centres undefined)	CYP2C19 inhib 69
COc1ccc(OC)c(C(=O)CSc2nnnn2C)c1	none
CCOC(=O)CCNC(C(=O)OCC)c1ccccc1 (centres undefined)	none
O=C1C(Cl)=C(N2CCOCC2)C(=O)N1CCc1ccccc1	CYP2C19 inhib 88
Cc1ccc(C)c(N2CCN(S(=O)(=O)c3ccc4c(c3)OCCO4)CC2)c1	CYP2C9 inhib 90, CYP2C19 inhib 81
COCCCNC(=O)c1ccc(Cn2c(=O)c3ccccc3n(Cc3ccccc3C)c2=O)cc1	CYP2C9 inhib 80, CYP2C19 inhib 78
CSCC[C@H](NC(=O)OC(C)(C)C)c1nnc(SCc2ccccc2)o1	CYP2C9 inhib 60.1, CYP2C19 inhib 78.7 (no result: Cav3 T inh)
Cc1ccc(-n2c(C)cc(C(=O)OCC(=O)N(CC(C)C)C3CCS(=O)(=O)C3)c2C)cc1 (centres undefined)	Cav3 T inh -8.2
CC(NC(=O)CC1Nc2ccccc2NC1=O)c1ccccc1 (centres undefined)	none
CCCCn1c(Cc2ccccc2)nnc1SCC(=O)Nc1cc(C)on1	none (no result: CYP2C19 activ, CYP2C9 inhib, CYP2C19 inhib, CYP2C9 act)
CCOC(=O)/C=C1\SCC(=O)N1CC(=O)NC12CC3CC(CC(C3)C1)C2	none
COC(=O)C1=C[C@@H](C(=O)OC)[C@@H]2C3=C(C(=O)[C@@]2(C)NC(=O)c2ccccc2)[C@H](c2ccccc2)n2c(=O)n(-c4ccccc4)c(=O)n2[C@@H]3C1	none (no result: CYP2C19 activ, CYP2C9 inhib, CYP2C19 inhib, CYP2C9 act)
O=C(NCc1ccccc1)c1cccc(COc2ccccc2Cl)c1	Cav3 T inh -6.5
O=C(c1ccc2c(c1)OCO2)N(Cc1ccco1)C1(C(=O)NC2CCCCC2)CCCCC1	CYP2C19 inhib 59
Cn1nnnc1SCC(=O)N1CCN(c2ccccc2)CC1	none
COc1cc(C(=O)Nc2ccccc2N2CCN(S(C)(=O)=O)CC2)cc(OC)c1OC	CYP2C9 inhib 79
COc1ccc(-c2ccc3oc(-c4ccc(OC)cc4)c(C#CC4(O)CCCCC4)c3c2)cc1	none (no result: CYP2C19 activ, CYP2C9 inhib, CYP2C19 inhib, CYP2C9 act)
COc1ccc(CNC(=O)c2cccnc2Sc2ccc(Cl)cc2)cc1	none
CC1Cc2nc(SCC(=O)N3CCOCC3)n(-c3ccccc3)c(=O)c2S1 (centres undefined)	none
Cc1ccc(S(=O)(=O)Nc2ccc3c(c2)ncn3C(C)(C)C)cc1	CYP2C9 inhib 80, CYP2C19 inhib 92
c1ccc2[nH]c(CSc3nc4ccccc4s3)nc2c1	Cav3 T inh -6.43, CYP2C9 inhib 52.9, CYP2C19 inhib 98.3
